Consider four molecules from PubChem BioAssay (EPA / NIEHS).

A word on the AC50: it is the midpoint of the concentration-response curve, whichever way the signal moves.

Read-out in experiment [1]: Transforming growth factor beta 1 (TGFb1), TGFB1 (gene 7040)
Put plainly: BSK_KF3CT_TGFb1: BioMAP Diversity Plus: KF3CT Assay for Transforming growth factor beta 1 (TGFb1) Biomarker Activity (AID 2283072). To be noted: primary human keratinocytes with fibroblasts; actives raise or lower the signal. The gist of the method:
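ELISA quantifies TGF-b1 at 24 h post-dose in a primary human skin co-culture of keratinocytes and fibroblasts, with gain or loss judged against DMSO. Parallel SRB total-protein staining flags overt cytotoxicity.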

Read-out in experiment [2]: C-C motif chemokine 2 (Homo sapiens) (UniProt P13500)
Put plainly: BSK_KF3CT_MCP1: BioMAP Diversity Plus: KF3CT Assay for Monocyte Chemoattractant Protein 1 (MCP1/CCL2) Biomarker Activity (AID 2283073). Particulars: primary human keratinocytes with fibroblasts; actives raise or lower the signal. The gist of the method: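 Human keratinocyte plus foreskin fibroblast primary co-culture exposed to chemical for 24 h. MCP-1 levels measured by ELISA. Bidirectional curve fitting relative to DMSO negative control as baseline.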

Read-out in experiment [3]: Matrix Metallopeptidase 9 (MMP9), MMP9 (gene 4318)
Put plainly: BSK_KF3CT_MMP9: BioMAP Diversity Plus: KF3CT Assay for Matrix Metallopeptidase 9 (MMP9) Biomarker Activity (AID 2283074).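 As to AC50: MMP9 protein level quantified by ELISA in the co-culture.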 To be noted: primary human keratinocytes with fibroblasts; actives raise or lower the signal. The gist of the method:
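ELISA read-out of MMP-9 at 24 h post-dosing in a co-culture of human skin keratinocytes and foreskin fibroblasts. Gain or loss of signal was fitted in both directions against DMSO.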

Read-out in experiment [4]: urokinase plasminogen activator (uPA), PLAU (gene 5328)
Put plainly: BSK_KF3CT_uPA: BioMAP Diversity Plus: KF3CT Assay for urokinase plasminogen activator (uPA) Biomarker Activity (AID 2283075). Particulars: primary human keratinocytes with fibroblasts; actives raise or lower the signal. The gist of the method:
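Skin co-culture (keratinocytes + foreskin fibroblasts), human primary; 24 h post-dose; uPA by ELISA; gain/loss fit vs DMSO baseline.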

Read-out in experiment [5]: CD40, CD40 (gene 958)
Put plainly: BSK_LPS_CD40: BioMAP Diversity Plus: LPS Assay for CD40 Biomarker Activity (AID 2283076). To be noted: primary human HUVEC with PBMC; actives raise or lower the signal. The gist of the method:
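Primary human umbilical vein endothelial cells co-cultured with peripheral blood mononuclear cells, LPS-stimulated, were dosed with chemical and read 24 h later. CD40 levels were measured by ELISA and fitted bidirectionally against DMSO as negative control and baseline.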

Read-out in experiment [6]: E-selectin (Homo sapiens) (UniProt P16581)
Put plainly: BSK_LPS_Eselectin: BioMAP Diversity Plus: LPS Assay for Eselectin Biomarker Activity (AID 2283077). To be noted: primary human HUVEC with PBMC; actives raise or lower the signal. The gist of the method:
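Human umbilical vein endothelial cells co-cultured with peripheral blood mononuclear cells under LPS stimulation; E-selectin measured by ELISA 24 h after chemical dosing. Activity fitted bidirectionally against DMSO as negative control and baseline.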

Read-out in experiment [7]: Interleukin-8 (IL8), CXCL8 (gene 3576)
Put plainly: BSK_LPS_IL8: BioMAP Diversity Plus: LPS Assay for Interleukin-8 (IL8) Biomarker Activity (AID 2283078). Particulars: primary human HUVEC with PBMC; actives raise or lower the signal. The gist of the method: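 Human umbilical vein endothelial cells co-cultured with PBMC were stimulated with LPS; IL-8 levels were measured by ELISA 24 h after chemical dosing. Activity was fitted bidirectionally against DMSO as negative control and baseline.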

Experiment [8] can be described thus: BSK_LPS_SRB: Viability Assessment in the BioMAP Diversity Plus: LPS Assay (AID 2283079).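 Also: total protein by sulforhodamine B absorbance as a cytotoxicity measure; measured one day after compound addition.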 To be noted: primary human HUVEC with PBMC. The gist of the method: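 Human umbilical vein endothelial cells co-cultured with PBMC (LPS system) were dosed for 24 h. Total protein was stained with 0.1% sulforhodamine B after 10% TCA fixation, read at 560 nm, and fitted bidirectionally against DMSO baseline.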

Read-out in experiment [9]: Interleukin-1 alpha (IL1a), IL1A (gene 3552)
Put plainly: BSK_LPS_IL1a: BioMAP Diversity Plus: LPS Assay for Interleukin-1 alpha (IL1a) Biomarker Activity (AID 2283080). Particulars: primary human HUVEC with PBMC; actives raise or lower the signal. The gist of the method:
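Human umbilical vein endothelial cells co-cultured with peripheral blood mononuclear cells were LPS-stimulated and exposed to test chemicals for 24 h. IL-1 alpha was quantified by ELISA, with bidirectional curve fitting against DMSO as the negative control and baseline.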

Read-out in experiment [10]: Monocyte Chemoattractant Protein-1 (MCP1), CCL2 (gene 6347)
Put plainly: BSK_LPS_MCP1: BioMAP Diversity Plus: LPS Assay for Monocyte Chemoattractant Protein-1 (MCP1) Biomarker Activity (AID 2283081).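 As to AC50: co-culture stimulated with LPS; secreted MCP-1 protein quantified by ELISA in culture supernatant.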 To be noted: primary human HUVEC with PBMC; actives raise or lower the signal. The gist of the method: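 HUVEC plus PBMC co-culture (human primary cells, LPS system) exposed to test chemical for 24 h; MCP-1 measured by ELISA. Bidirectional curve fitting against DMSO baseline; parallel SRB total-protein staining flags overt cytotoxicity.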

Experiment [11] can be described thus: BSK_LPS_PGE2: BioMAP Diversity Plus: LPS Assay for Prostaglandin E2 (PGE2) Biomarker Activity (AID 2283082).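 As to AC50: secreted prostaglandin E2 measured by ELISA in LPS-stimulated co-culture.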 To be noted: primary human HUVEC with PBMC; actives raise or lower the signal. The gist of the method:
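PGE2 release measured by ELISA in an LPS-activated co-culture of human umbilical vein endothelial cells and peripheral blood mononuclear cells, read at 24 h post-dosing. DMSO served as baseline for bidirectional curve fitting.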

Read-out in experiment [12]: Macrophage colony-stimulating factor (MCSF), CSF1 (gene 1435)
Put plainly: BSK_LPS_MCSF: BioMAP Diversity Plus: LPS Assay for Macrophage colony-stimulating factor (MCSF) Biomarker Activity (AID 2283083). To be noted: primary human HUVEC with PBMC; actives raise or lower the signal. The gist of the method:
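Human umbilical vein endothelial cells co-cultured with peripheral blood mononuclear cells were exposed to compound for 24 h. M-CSF levels were measured by ELISA, and bidirectional curve fitting used DMSO as the negative control and baseline.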

Read-out in experiment [13]: Tissue Factor, F3 (gene 2152)
Put plainly: BSK_LPS_TissueFactor: BioMAP Diversity Plus: LPS Assay for Tissue Factor Biomarker Activity (AID 2283084). Particulars: primary human HUVEC with PBMC; actives raise or lower the signal. The gist of the method:
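Human umbilical vein endothelial cells co-cultured with peripheral blood mononuclear cells were dosed and stimulated with LPS. Cell-surface CD142 was quantified by ELISA at 24 h. Activity was fitted bidirectionally against DMSO baseline.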

Read-out in experiment [14]: Tumor necrosis factor (Homo sapiens) (UniProt P01375)
Put plainly: BSK_LPS_TNFa: BioMAP Diversity Plus: LPS Assay for Tumour Necrosis Factor alpha (TNFa) Biomarker Activity (AID 2283085).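 As to AC50: TNFa protein level quantified by ELISA in the co-culture.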 Particulars: primary human HUVEC with PBMC; actives raise or lower the signal. The gist of the method: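 TNFa was quantified by ELISA in LPS-activated co-cultures of human endothelial cells and PBMC, 24 h post-dosing. Both increases and decreases versus DMSO were fitted.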

Read-out in experiment [15]: Vascular cell adhesion molecule 1 (VCAM1), VCAM1 (gene 7412)
Put plainly: BSK_LPS_VCAM1: BioMAP Diversity Plus: LPS Assay for Vascular cell adhesion molecule 1 (VCAM1) Biomarker Activity (AID 2283086). Particulars: primary human HUVEC with PBMC; actives raise or lower the signal. The gist of the method:
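VCAM-1 quantified by ELISA in an LPS-activated co-culture of human endothelial cells and peripheral blood mononuclear cells, read 24 h post-treatment. Fitted in both directions versus DMSO; parallel SRB staining flags overt cytotoxicity.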

Read-out in experiment [16]: CD40, CD40 (gene 958)
Put plainly: BSK_SAg_CD40: BioMAP Diversity Plus: SAg Assay for CD40 Biomarker Activity (AID 2283088). To be noted: primary human HUVEC with PBMC; actives raise or lower the signal. The gist of the method: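 Human umbilical vein endothelial cells co-cultured with PBMC; CD40 levels measured by ELISA with fluorescence read-out 24 h after chemical dosing. Gain or loss of signal fitted bidirectionally against DMSO baseline.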

Read-out in experiment [17]: Monocyte Chemoattractant Protein-1 (MCP1), CCL2 (gene 6347)
Put plainly: BSK_SAg_MCP1: BioMAP Diversity Plus: SAg Assay for Monocyte Chemoattractant Protein-1 (MCP1) Biomarker Activity (AID 2283090). Particulars: primary human HUVEC with PBMC; actives raise or lower the signal. The gist of the method:
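Values derive from bidirectional fitting of ELISA-measured MCP1 against DMSO controls. Readings were taken 24 h after dosing human vascular endothelial cells co-cultured with peripheral blood mononuclear cells under superantigen stimulation.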

Read-out in experiment [18]: E-selectin (Homo sapiens) (UniProt P16581)
Put plainly: BSK_SAg_Eselectin: BioMAP Diversity Plus: SAg Assay for Eselectin Biomarker Activity (AID 2283091). Particulars: primary human HUVEC with PBMC; actives raise or lower the signal. The gist of the method:
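HUVEC co-cultured with PBMC, compound dosed then read at 24 h; E-selectin measured by ELISA. Activity fitted bidirectionally against DMSO as negative control and baseline.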

Read-out in the next experiment: CD69, CD69 (gene 969)
Put plainly: BSK_SAg_CD69: BioMAP Diversity Plus: SAg Assay for CD69 Biomarker Activity (AID 2283089).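 As to AC50: cell surface CD69 protein quantified by ELISA with fluorescence detection.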 Particulars: primary human HUVEC with PBMC; actives raise or lower the signal. The gist of the method: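 Primary human vascular co-culture (umbilical vein endothelium with peripheral blood mononuclear cells) exposed to test chemical for 24 h. CD69 levels quantified by fluorescence ELISA; DMSO served as negative control for bidirectional fitting.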

Active and inactive are the calls of the source. The calls were made as follows: active = hit-call score of the fitted dose curve at least 0.9, where 1 is the maximum; inactive = score below 0.9.

Tumor necrosis factor (Homo sapiens), sequence (P01375 whole entry, looked up): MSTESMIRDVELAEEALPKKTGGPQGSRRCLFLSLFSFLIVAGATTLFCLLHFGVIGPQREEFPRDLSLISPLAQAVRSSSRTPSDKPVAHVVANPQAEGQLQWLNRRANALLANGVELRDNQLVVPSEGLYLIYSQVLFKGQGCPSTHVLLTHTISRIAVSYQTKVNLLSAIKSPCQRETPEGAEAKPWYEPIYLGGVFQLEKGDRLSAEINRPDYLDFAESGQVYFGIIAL
E-selectin (Homo sapiens), sequence (P16581 whole entry, looked up): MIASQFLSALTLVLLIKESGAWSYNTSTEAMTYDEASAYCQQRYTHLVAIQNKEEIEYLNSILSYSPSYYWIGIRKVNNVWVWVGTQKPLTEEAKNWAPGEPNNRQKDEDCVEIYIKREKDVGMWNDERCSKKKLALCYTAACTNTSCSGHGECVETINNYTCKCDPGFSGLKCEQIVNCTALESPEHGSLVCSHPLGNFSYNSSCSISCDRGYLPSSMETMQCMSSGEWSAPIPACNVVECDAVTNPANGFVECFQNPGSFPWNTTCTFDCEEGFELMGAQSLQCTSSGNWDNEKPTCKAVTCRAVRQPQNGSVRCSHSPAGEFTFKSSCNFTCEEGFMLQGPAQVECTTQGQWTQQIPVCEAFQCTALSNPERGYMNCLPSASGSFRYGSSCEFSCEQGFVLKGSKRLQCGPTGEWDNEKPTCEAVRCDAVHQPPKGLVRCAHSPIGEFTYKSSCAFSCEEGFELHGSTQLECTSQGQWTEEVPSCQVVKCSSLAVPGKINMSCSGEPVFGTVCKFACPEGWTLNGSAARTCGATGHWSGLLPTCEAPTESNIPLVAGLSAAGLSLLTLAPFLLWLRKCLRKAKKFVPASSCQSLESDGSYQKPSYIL

Consider `N#CN=C1SCCN1Cc1ccc(Cl)nc1`, for which the outcome in [1] was “inactive”; in [2] it was “inactive”; in experiment [3], “inactive”; in [4], “inactive”; with CD40, CD40 (gene 958) [5] it was “inactive”; in experiment [6], “inactive”. The result in experiment [7], in experiment [8], in [9], in [10], in [11] and in [12] was inactive. Further, the outcome was “inactive” in [13]; “inactive” in experiment [14]; “inactive” in experiment [15]; “inactive” with CD40, CD40 (gene 958) [16]; “inactive” in experiment [17]; “inactive” in [18].
With `CCCCOCN(C(=O)CCl)c1c(CC)cccc1CC`, the AC50 in experiment [1] was 32.7 µM (active); in [2] it was 39.1 µM (active); in experiment [3], 25.7 µM (active); in experiment [4] it was 31.3 µM (active); with CD40, CD40 (gene 958) [5], 22.5 µM (active); in experiment [6], 31.3 µM (active). Besides, the AC50 was 28 µM (active) in [7]; 29.2 µM (active) in [8]; 30.7 µM (active) in experiment [9]; 31.8 µM (active) in experiment [10]; 27 µM (active) in experiment [12]; 30.2 µM (active) in [13]. The AC50 in experiment [14] was 35.1 µM (active); in experiment [15], 28.2 µM (active); with CD40, CD40 (gene 958) [16] it was 30.8 µM (active); with CD69, CD69 (gene 969), 18.3 µM (active); in [17] it was 28.5 µM (active); in [18] it was 18.9 µM (active). The result in experiment [11] was inactive.
For the molecule `CC1(C)C(C(=O)OC(C#N)c2cccc(Oc3ccccc3)c2)C1(C)C` (configuration not stated), the outcome in [1], in experiment [4], in [6], in experiment [7], in experiment [8] and in experiment [9] was inactive. The outcome in experiment [10], in [12], in experiment [13], in [15] and in experiment [17] was inactive. The AC50 in experiment [3] is 5.56 µM (active); with CD40, CD40 (gene 958) [5] it was 12.9 µM (active); in experiment [11], 6.92 µM (active); in experiment [14], 5.68 µM (active); with CD40, CD40 (gene 958) [16], 14.1 µM (active); in experiment [18] it was 13.1 µM (active).
`CN/C(=N\[N+](=O)[O-])NCc1cnc(Cl)s1`: the outcome was “inactive” in experiment [1]; “inactive” in experiment [3]; “inactive” in experiment [4]; “inactive” with CD40, CD40 (gene 958) [5]; “inactive” in experiment [6]; “inactive” in [7]. Also, the outcome in [8], in experiment [9], in experiment [10], in experiment [11], in [12] and in experiment [13] was inactive. In addition, the outcome in experiment [14] is “inactive”; in experiment [15], “inactive”; with CD40, CD40 (gene 958) [16] it was “inactive”; with CD69, CD69 (gene 969) it was “inactive”; in experiment [17] it was “inactive”; in experiment [18], “inactive”.
